# FBPA coupling cs: inhibits coupling enzyme system, counter-screen for aldolase hits | coupling enzyme system counterscreen, AmpLite Red fluorescence | hit rate 0.67% among 290,000 | activity change, negative = inhibition, % at 58.2 µM, hits read low; in the data active = activity change below about -30%
#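 Fluorescence at 525 nm excitation and 598 nm emission measured inhibition of the coupled detection system without aldolase. Compounds (at 57.5 uM final) were preincubated 10 min at room temperature with coupling enzyme reagent before a 20 min substrate/AmpLite Red step.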
# GALK inh: inhibitors of human galactokinase | P51570 | Purified GALK, Kinase-Glo residual ATP luminescence | Potency, µM (series often up to 57.5 µM), usual class: inhibitors | hit rate 0.007% among 270,000
#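 Human GALK (5 nM) with 35 uM ATP and 100 uM galactose in 20 mM HEPES pH 8.0, 5 mM MgCl2, 60 mM NaCl, 1 mM DTT, 0.01% BSA. After 1 h at room temperature, leftover ATP was read by Kinase-Glo Plus luminescence.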
# PLK1 PBD inh: inhibitors of human PLK1 polo-box domain binding | P53350 | Plk1 PBD binding of FITC phosphopeptide, fluorescence polarization | Potency, µM, hits mostly inhibitors | hit rate 2.8% among 360,000 | AID 720504; note: series mostly up to about 57 µM; nearly all actives have a fitted effect of over 65% in size
# VDR inh: inhibitors of human vitamin D receptor; P11473; AID 504847; hit rate 0.93% among 400,000; VDR-SRC2-3 peptide fluorescence polarization, 2 h; Potency, µM, actives largely listed as inhibitors
#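 Two reagent solutions held at 4 deg C in the dark were dispensed, compounds pinned at 23 nl, and the mixture incubated 2 h at room temperature. Read-out: fluorescence polarization of VDR–SRC2-3 peptide binding.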
# USP2a block: blocks human ubiquitin-specific protease USP2a. hit rate 0.01% among 330,000. Potency, µM (series often up to 38.3 µM), actives largely listed as inhibitors. O75604. USP2 core, Ub-CHOP2 coupled fluorogenic reporter, 485/531
# Target sequence (O75604 whole entry, looked up): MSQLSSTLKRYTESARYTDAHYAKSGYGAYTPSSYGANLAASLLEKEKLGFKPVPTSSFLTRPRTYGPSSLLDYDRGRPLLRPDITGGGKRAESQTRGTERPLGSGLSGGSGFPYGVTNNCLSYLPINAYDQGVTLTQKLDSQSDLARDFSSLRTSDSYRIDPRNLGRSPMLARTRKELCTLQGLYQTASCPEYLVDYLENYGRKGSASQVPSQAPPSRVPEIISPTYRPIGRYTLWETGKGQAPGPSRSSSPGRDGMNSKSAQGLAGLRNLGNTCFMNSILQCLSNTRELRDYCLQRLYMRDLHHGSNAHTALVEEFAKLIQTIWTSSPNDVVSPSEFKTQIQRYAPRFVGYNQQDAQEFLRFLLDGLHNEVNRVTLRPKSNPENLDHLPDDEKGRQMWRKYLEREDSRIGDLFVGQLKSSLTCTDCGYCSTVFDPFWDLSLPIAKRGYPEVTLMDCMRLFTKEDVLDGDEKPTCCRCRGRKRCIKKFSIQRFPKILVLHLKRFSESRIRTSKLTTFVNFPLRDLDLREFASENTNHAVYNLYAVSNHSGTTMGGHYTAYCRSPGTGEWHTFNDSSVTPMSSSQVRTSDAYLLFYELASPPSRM
#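 Cell-free coupled assay: 10nM USP2 core preincubated 30min RT with compound in Tris-HCl pH 8.0/CaCl2/CHAPS buffer, then 25nM Ub-CHOP2 and 25nM reporter substrate; fluorescence (Ex 485/Em 531) read after 60min RT, normalized to NEM inhibition, concentration-response curves fitted.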
# USP1 inh: blocks the human USP1/UAF1 deubiquitinase complex. O94782. recombinant USP1/UAF1, Ub-Rhodamine cleavage fluorescence. Potency, µM (titrated, usually from 57.1 µM), hits mostly inhibitors. hit rate 0.23% among 390,000; note: nearly all actives have a fitted effect of over 60% in size
#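 1 nM enzyme complex + cpd, 15 min RT; start with Ub-Rho 150nM final; kinetic fluorescence ex 480/em 540, 6 reads q60 s. Buffer 50mM HEPES pH 7.8, 0.5mM EDTA, 0.1 mg/ml BSA, 1mM TCEP, 0.01% Tween-20.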
# A number is an active result; - = inactive; ? = inconclusive; . = no result shown; ! = not active in a repeat. Sampled rows, rich in hits. Any-hit rate of the full collection: about 3.2%. Unless noted, calls come from the whole dose curve; as a rule, active = well fitted curve in the direction sought with a large enough effect; inconclusive = small, poorly fitted or top-dose-only effect, or another doubt; inactive = no such curve, though single readings can be large; an effect the other way counts as inactive or inconclusive.
SMILES,FBPA coupling cs,GALK inh,PLK1 PBD inh,VDR inh,USP2a block,USP1 inh
Cc1cc(Cl)ccc1OCC(=O)OCC(=O)NCCNC(=O)COC(=O)COc1ccc(Cl)cc1C,.,.,-,-,.,-
Cc1c(/C=C(\CC(=O)O)c2nc3ccccc3s2)cc(C#N)n1C,-,-,27µM,?,-,-
Cc1cc(C)cc(Cn2cc(CN3CC(N4CCCCC4)CS3(=O)=O)nn2)c1 (stereo unspecified),.,.,-,.,.,.
C/C(Cn1nnc([N+](=O)[O-])n1)=N\NC(=O)c1ccc(O)cc1,-,.,-,-,-,-
Cc1cc(C)n2nc(CC(=O)NCc3ccc(F)cc3)nc2n1,-,-,26.7µM,-,-,-
COc1cc2c3nnc(-c4ccc(F)cc4)c-3cn(Cc3cccc(C)c3)c2cc1OC,-,-,?,-,-,32µM
CCOC(=O)Cc1csc(NC(=O)NC2(C(F)(F)F)Oc3cc(Cl)c(Cl)cc3O2)n1,-,-,21.2µM,-,-,-
CC(=O)N1c2ccccc2C(=O)C1N1CCN(c2ccc(Cl)cc2)CC1 (stereo unspecified),.,.,.,-,.,-
Cc1ccc(NC(=O)CCC(=O)NNC(=S)Nc2ccccc2)c(C)c1,-,-,-,-,-,-
O=C(c1ccccc1)[C@@H]1[C@@H](C(=O)c2ccc(F)cc2)[C@@]2(C(=O)Nc3ccccc32)[C@H]2c3ccccc3C=CN12,-31,-,-,?,-,28µM
Cc1c(C(=O)N2CCN(c3ccc(F)cc3)CC2)sc2nc3n(c(=O)c12)CCC3,-,-,21.2µM,-,-,-
c1cncc(-c2ccc3ncnc(NCCN4CCOCC4)c3c2)c1,-,.,.,-,.,.
CCN(CC)S(=O)(=O)c1ccc(N2CCOCC2)c(NC(=O)c2ccc(F)cc2)c1,-,-,?,-,-,-
Cc1ccc(S(=O)(=O)N2CCOCC2)cc1NC(=O)CSc1ccccn1,-,-,30µM,-,-,-
CC1(C)C(=O)C2(C(=O)NCc3ccccc3)CCC1C2 (stereo unspecified),-,-,-,-,-,-
COc1ccc(NC(=S)Nn2cnnc2)cc1OC,-,-,15µM,-,-,-
c1ccc(-c2ccnc3nc(N4CCN(c5ccccc5)CC4)nn23)cc1,-,-,-,-,-,-
O=C(Cn1cnc2c(NCc3ccccc3)ncnc21)NCCN1CCOCC1,.,.,-,-,-,-
CCOC(=O)c1c(NC(=O)COC(=O)CNC(=O)c2ccco2)sc(C)c1C,-,-,3.36µM,?,-,-
CCCCCCCC1=CC2=C(Cl)C(=O)C(C)(OC(C)=O)C(=O)C2=CO1 (stereo unspecified),-,.,.,50µM,.,.
Cc1nc2sc(C(=O)Nc3ccccc3)c(N)c2c(C)c1[N+](=O)[O-],-,-,26.7µM,-,-,-
CCn1ncc(CN2CCN(Cc3ccc(OC)c(C)c3C)C(CCO)C2)c1C (stereo unspecified),-,-,-,-,-,-
O=C(CCn1c(=O)c2cccn2c2ccc(F)cc21)NCc1ccccc1F,.,.,.,-,.,-
O=C(COc1cccnc1[N+](=O)[O-])Nc1c(Cl)cccc1Cl,.,.,-,-,-,-
[O-]/C(=C(\C(=S)Nc1cccc2ccccc12)[n+]1ccccc1)c1ccc(OC(F)F)cc1,-41,-,-,-,-,-
SMILES,FBPA coupling cs,GALK inh,PLK1 PBD inh,VDR inh,USP2a block,USP1 inh
NC(=S)NNc1c(F)c(F)c(F)c(F)c1F,-,-,27µM,-,-,-
CC(=O)N1CCN(C(=S)c2ccc([N+](=O)[O-])cc2)CC1,-,-,?,-,-,-
CC12CC(NC(=O)N1c1ccc(C(=O)N3CCN(c4ccccn4)CC3)cc1)c1ccccc1O2 (stereo unspecified),-,-,.,.,-,.
O=C1C2C3C=CC(C3)C2C(=O)N1CNc1ccc(O)cc1 (stereo unspecified),-54.5,-,.,.,-,.
COc1ccc(-c2oc3ccc(-c4cc(OC)c(OC)c(OC)c4)cc3c2C(=O)c2ccc(OC)nc2)cc1,-,.,-,-,-,-
O=C(CCNC(=O)C1CCN(S(=O)(=O)c2ccc(F)cc2)CC1)NCc1ccccn1,.,.,-,.,.,-
Cc1cc(C)c(S(=O)(=O)Nc2nnc(C)s2)c(C)c1,-,-,3.4µM,?,-,-
CC(C)c1ccc(NC(=O)CCCC(=O)NCCc2ccccc2)cc1,-,-,-,-,-,-
CCn1c(C)nc2cc(C(=O)N/N=C/c3ccc(O)c(O)c3O)ccc21,-53,-,8.4µM,-,-,-
Cc1ccc(C(=O)O)cc1NC(=O)CCc1ccccc1,-,-,17µM,-,-,-
O=NN(C(=O)NCc1cccnc1)C1CCCCC1,.,.,-,.,.,.
CCNC(=S)N1CCN(c2ccc([N+](=O)[O-])cc2)CC1,-,-,30µM,-,-,-
O=C(CSc1cccc[n+]1[O-])Nc1ccccc1Oc1ccccc1,-,-,30µM,?,-,-
COc1ccc(C(=O)N2CCC[C@@]3(CCN(C(=O)Nc4cccc(C#N)c4)C3)C2)cc1,-,.,.,-,.,.
O=c1cc(Br)c(O)c(Br)cc1Br,.,.,21µM,?,.,-
CC(=O)c1cc(CC=C(C)C)c(O)cc1O,-,.,30µM,-,-,-
Cc1nc(N2N=C(c3ccc(Cl)cc3)CC2c2ccco2)sc1C(=O)N(C)C (stereo unspecified),-,-,-,-,-,-
O=C(CSc1nc2ccccc2c(=O)n1Cc1ccccc1)Nc1ccc(Br)cc1C(=O)O,-,-,11µM,?,-,?
Fc1ccc(Nc2ccnc(-c3ccoc3)n2)cc1,-,.,.,25µM,.,.
CC(=O)N(C)c1ccc(NC(=S)Nc2cccc3ccccc23)cc1,-36,-,-,-,-,-
Cc1ccc(S(=O)(=O)N2CC=C(C(=O)NC3CC3)CC2)cc1,-,-,21µM,-,-,-
Cc1ccc(S(=O)(=O)N2C(=O)C(C)SC2=Nc2ccccc2)cc1 (stereo unspecified),-,-,-,-,-,-
Cc1ccc2nc(COC(=O)CNC(=O)c3ccccc3)cn2c1,.,.,-,-,-,-
CCOC(=O)/C(=N/Nc1ccc(OC)cc1)Sc1nnc(CCc2ccccc2)n1-c1ccccc1,-,-,-,-,-,-
O=C1ON=C(c2ccccc2)/C1=C/c1cccnc1,-,-,-,-,-,-

# Compound activity (PubChem BioAssay)
